Screening data (PubChem BioAssay)
A selection: hits, their analogues and other compounds. The true share with any hit is near 1.7%.
TNFa cytotox: HUVEC cytotoxicity counter-screen, TNF alpha stimulated. 0.17% of 93,000 active. HUVEC TNFalpha-stimulated, Hoechst cell count, imaging. cell count reduction, % at 2 µM. AID 848;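 active = cell count reduction exceeding the screen mean by over 5 SD, scaled to untreated wells per plate, cut at about 78% in these data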;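 note: cells counted after 24 h of TNF alpha exposure following the 1 h pretreatment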
IL1B NFkB pot: enhances IL-1B driven NFkB nuclear translocation; HUVEC IL-1B NFkB p65 nuclear translocation imaging; activation, % at 2 µM; 0.3% of 94,000 active; AID 819;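 active = activation above 40%, about the mean plus 3 SD, also judged a hit on visual image review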;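 note: percent activation is computed from the nuclear over cytoplasmic p65 intensity ratio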
NFkB transloc inh: blocks IL-1B driven NFkB nuclear translocation in HUVEC cells | HUVEC IL-1B NFkB p65 nuclear translocation imaging | 0.43% of 94,000 active | inhibition, % at 2 µM;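 active = inhibition above about 30% together with a positive call from visual inspection of the well image, limit read from the data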;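 note: nuclear over cytoplasmic p65 intensity ratio measured by imaging; 0% = IL-1B stimulated DMSO wells and 100% = unstimulated DMSO wells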
VCAM1 TNFa inh: reduces TNF alpha induced VCAM1 expression in HUVEC; HUVEC TNFa-induced VCAM-1 immunofluorescence, high-content imaging; inhibition, % at 2 µM; 0.48% of 95,000 active;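 active = inhibition above the batch mean plus 3 SD, with images confirmed as a hit by eye, cut at about 37% in these data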;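 note: 0% = TNF-stimulated DMSO wells and 100% = unstimulated control wells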
E-sel TNF inh: blocks E-selectin expression induced by TNF alpha; inhibition, % at 2 µM; 0.71% of 120,000 active; HUVEC TNFa-induced E-selectin immunofluorescence, high content;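 active = inhibition above the batch mean plus 3 SD, and confirmed as a hit on visual image review, cut at about 43% in these data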;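 note: 0% = TNF-stimulated DMSO wells and 100% = unstimulated control wells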
HUVEC tox IL1B: HUVEC cytotoxicity counter-screen, IL-1B stimulated; HUVEC cell count loss, Hoechst imaging; cell count reduction, % at 2 µM; 0.41% of 94,000 active; AID 845;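 active = cell count reduction more than 3 SD above the screen-wide mean, cut at about 70% in these data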;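 note: normalized per plate to untreated control cells as the no-loss baseline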
* hit, by the source's call; / = no result given.

SMILES | TNFa cytotox | IL1B NFkB pot | NFkB transloc inh | VCAM1 TNFa inh | E-sel TNF inh | HUVEC tox IL1B
CCOC(=O)C1=C(C)Nc2nnnn2C1c1ccccc1Cl (stereo not drawn) | -10.1 | 46.1* | -46.1 | 17.4 | 10.8 | -31.1
O=C(CSc1nnc(Cc2cc(=O)[nH]c(=O)[nH]2)n1-c1ccc(Cl)cc1)NCC1CCCO1 (stereo not drawn) | -3.2 | -3.8 | 3.8 | -4.4 | / | 3.9
CCOC(=O)C1=NOC(COc2ccccc2C=O)C1 (stereo not drawn) | / | / | / | / | 5.2 | /
C=CCNC(=S)NNC(=O)c1ccc(OCC)cc1 | -7.2 | 0.9 | -0.9 | 0.1 | 52.7* | 8.3
CN(C1=NS(=O)(=O)c2ccccc21)c1ccc(OC(=O)c2ccncc2)cc1 | / | / | / | / | 8.9 | /
O=C(COc1ccc(Br)cc1)NCc1ccccn1 | -15.8 | 40.9* | -40.9 | 2.8 | 8.3 | -11.6
Cc1cc2nccc(-c3cccnc3)n2n1 | / | / | / | / | -32.8 | /
O=C(Nc1ccc2c(c1)OCO2)C1COc2ccccc2O1 (stereo not drawn) | 6.6 | 14.6 | -14.6 | -9.8 | 8.0 | -14.8
CC1CCc2c(sc3ncn4c(SCC(=O)NCc5ccco5)nnc4c23)C1 (stereo not drawn) | -31.0 | 168.6* | -168.6 | 10.4 | -6.7 | -16.4
CCn1cc(C(=O)NCCCOC)c2cc(OC)c(OC)cc2c1=O | / | / | / | / | -21.0 | /
O=C1N2CCSC2=NC1(Nc1ccccn1)C(F)(F)F (stereo not drawn) | -17.6 | 21.9 | -21.9 | 85.5* | / | -23.8
CCC(C)C1C(C#N)=C(N)Oc2n[nH]c(-c3ccccc3)c21 (stereo not drawn) | 29.4 | -3.4 | 3.4 | 55.9* | 6.0 | 0.3
COc1ccc(CN(C)CC(=O)Nc2ccc(Cl)cc2C(F)(F)F)c(OC)c1 | / | / | / | / | -12.4 | /
CCCCOCCCNC(=O)CCCOc1ccccc1 | -1.2 | 16.9 | -16.9 | 15.7 | 5.5 | 93.3*
CCC(=O)NCCCc1nc2ccccc2n1Cc1ccccc1F | / | / | / | / | -31.2 | /
COc1ccc(CNC(=O)C2CCCN(S(=O)(=O)c3c(C)n[nH]c3C)C2)cc1 (stereo not drawn) | -18.3 | 11.3 | -11.3 | 9.5 | 18.2 | 0.3
CCCc1nc(-c2cc3ccc(C)cc3[nH]c2=O)no1 | -21.8 | -7.9 | 7.9 | -14.3 | -4.7 | 84.3*
COC(=O)c1cn(C(=O)c2ccco2)c2ccccc12 | -25.8 | 6.7 | -6.7 | 5.4 | -13.4 | -8.2
O=C(O)C1CCCN1S(=O)(=O)c1ccc(Br)s1 (stereo not drawn) (tested in a mixture with another compound) | -12.2 | -1.1 | 1.1 | -9.7 | 89.5* | -7.8
COc1ccc(Cn2nnnc2C(c2cccs2)N2CCSCC2)cc1 (stereo not drawn) | 88.2* | -3.2 | 3.2 | 86.6* | / | 6.0
COc1ccc(N/C=C/C(=O)c2ccc(C)cc2)c([N+](=O)[O-])c1 | -7.2 | -1.5 | 1.5 | -5.8 | 65.3* | 15.0
Cc1ccc2cc(C#N)c(N3CCCC3)nc2c1C | -7.1 | -4.8 | 4.8 | 12.6 | 100.0* | 20.7
COc1cc(S(=O)(=O)n2nnc3ccccc32)c(OC)cc1Cl | / | 18.1 | -18.1 | -3.9 | -16.9 | 87.1*
O=C(CSc1ncc(-c2ccccc2)nn1)NCc1ccco1 | -14.0 | 10.5 | -10.5 | 18.3 | / | -6.4
COc1ccc(-n2nc([N+](=O)[O-])c(=NCc3ccco3)n2O)cc1 | / | / | / | / | -10.9 | /
SMILES | TNFa cytotox | IL1B NFkB pot | NFkB transloc inh | VCAM1 TNFa inh | E-sel TNF inh | HUVEC tox IL1B
O=C(Nc1nnc(C2CCCC2)s1)C1CCC1 | -11.8 | 40.1* | -40.1 | 6.1 | 24.1 | 8.9
O=C1c2ccccc2C(=O)N1CCCN1CCN(CCCN2C(=O)c3ccccc3C2=O)CC1 | -4.8 | -98.1 | 98.1* | 3.3 | -3.6 | 89.1*
Cn1c(/C=N/n2cnnc2)nc2ccccc21 | -22.0 | -98.8 | 98.8* | -44.1 | 14.4 | 85.1*
CC(=O)c1c(C)[nH]c(C(=O)COC(=O)CN(C)S(=O)(=O)c2ccc(Cl)cc2)c1C | -3.9 | 31.1 | -31.1 | 35.7 | -16.2 | -15.2
CCOc1cc(N2CCOCC2)c(OCC)cc1NC(=O)c1ccc(OC(C)C)cc1 | / | / | / | / | -32.5 | /
CCOC(=O)C1C(=O)CC(C)(O)C(C(=O)OCC)C1c1ccccc1 (stereo not drawn) | -5.9 | -9.7 | 9.7 | -20.2 | 59.1* | 18.3
O=C(NC1CCS(=O)(=O)C1)c1cccnc1 (stereo not drawn) | / | / | / | / | 6.5 | /
O=C1CC(N2CCN(Cc3ccc4c(c3)OCO4)CC2)C(=O)N1c1ccccc1 (stereo not drawn) | 26.0 | -9.0 | 9.0 | 61.1* | 13.4 | 14.3
COc1c(C)cc(Br)cc1C(=O)O | 4.4 | 2.5 | -2.5 | 10.6 | -0.1 | 89.9*
CCOC(=O)CSc1cc(CS(=O)(=O)c2ccccc2)nc(-c2ccccc2)n1 | -35.3 | 10.8 | -10.8 | -4.7 | -26.3 | 82.7*
Cc1ccc(C(=O)OCC(=O)N2CCc3ccccc32)cc1 | -4.5 | -0.7 | 0.7 | -7.6 | -5.5 | 5.4
CC(C)Cn1c(-c2cccs2)nc2ccccc21 | 3.9 | -4.1 | 4.1 | -2.8 | 84.8* | 0.9
Cc1ccc(S(=O)(=O)N/N=C/c2ccc(OCC(=O)NC(C)C)cc2)cc1 | -7.2 | -10.8 | 10.9 | -11.3 | 10.5 | 2.6
Cn1c(SCc2ccc(C#N)cc2)nnc1-c1cccc(Cl)c1 | -4.1 | -14.4 | 14.4 | 3.1 | 60.1* | 10.0
Cc1cc(N2CC(C(=O)O)CC2=O)ccc1Br (stereo not drawn) | 92.0* | -4.4 | 4.4 | 62.4 | -12.5 | -13.4
Cc1ccc(C(=O)N[C@H](C(=O)Nc2cc(Cl)cc(Cl)c2)C(C)C)cc1 | / | / | / | / | 6.3 | /
CC(C(=O)Nc1ccccc1-c1ccccc1)N(C)Cc1nc2ccccc2c(=O)[nH]1 (stereo not drawn) | / | / | / | / | -54.6 | /
CC(C)(C)NC(=O)CN(C(=O)C(=O)Nc1ccc2c(c1)OCCO2)C(C)(C)C | / | / | / | / | -17.9 | /
Cc1ccc(C(c2c(C)n(C)n(-c3ccccc3)c2=O)c2c(C)n(C)n(-c3ccccc3)c2=O)s1 | / | / | / | / | -12.1 | /
COc1ccc(NC(=O)Cn2cnc3sc(C)c(S(=O)(=O)N4CCN(C)CC4)c3c2=O)cc1OC | / | / | / | / | -8.1 | /
Cn1c(CC(=O)Nc2ccc(Cl)c(Cl)c2)nnc1SCC(=O)NCc1ccccc1 | / | / | / | / | 38.5 | /
Cc1nn(-c2ccccc2)c(Cl)c1C(=O)Nc1nnc(C2CCCCC2)s1 | -21.0 | 8.9 | -8.9 | 23.1 | 3.0 | -2.5
CS(=O)(=O)c1nc(-c2ccc(Br)cc2)cc(-c2ccccc2)c1C#N | -1.3 | 76.6* | -76.6 | -4.2 | 6.9 | 26.3
CC(=O)Nc1ccc(C(=O)CSc2nnc(Cn3nnc4ccccc43)n2C)cc1 | 9.9 | -77.7 | 77.7* | -8.4 | 18.2 | -67.6
COc1ccc(/C=N/Nc2ncccc2[N+](=O)[O-])c(OC)c1 | / | / | / | / | 3.1 | /
Cc1ccc(NC(=O)COC(=O)/C=C/c2cccs2)c(C)c1 | / | / | / | / | -43.7 | /
COc1ccc(Cn2c(C)nnc2-c2cnn(C)c2N)cc1 | / | / | / | / | 12.3 | /
CCOC(=O)N1CCN(c2cc(=O)n(-c3cccc(C)c3)c(=O)[nH]2)CC1 | / | / | / | / | 2.9 | /
O=C(CO/N=C/c1ccccc1OC(F)F)NCc1cccs1 | / | / | / | / | 90.4* | /
